From PubChem
TSG101-PTAP inh – qHTS Assay for Iinhibitors of HIV-1 Budding by Blocking the Interaction of PTAP/TSG101 | Tumor susceptibility gene 101 protein (Homo sapiens), Q99816 | Fluorescence polarization, FITC-PTAP peptide / Tsg101 binding | 340,000 tested, under 10 active | AID 493005, 2010 | Potency, µM (highest dose often 115 µM), inactives show at the highest dose activity change, negative = inhibition, most hits filed as inhibitors; active = well fitted inhibition curve with a large enough effect in the main read-out, with a control signal flat, not every such curve was filed as active; inconclusive = small, poorly fitted or top-dose-only effect, or effect the other way, or a change in a side signal; inactive = no such curve, though single readings can be large or run the other way; note: % of control where 0% means no effect
Target sequence (Q99816 whole entry, looked up): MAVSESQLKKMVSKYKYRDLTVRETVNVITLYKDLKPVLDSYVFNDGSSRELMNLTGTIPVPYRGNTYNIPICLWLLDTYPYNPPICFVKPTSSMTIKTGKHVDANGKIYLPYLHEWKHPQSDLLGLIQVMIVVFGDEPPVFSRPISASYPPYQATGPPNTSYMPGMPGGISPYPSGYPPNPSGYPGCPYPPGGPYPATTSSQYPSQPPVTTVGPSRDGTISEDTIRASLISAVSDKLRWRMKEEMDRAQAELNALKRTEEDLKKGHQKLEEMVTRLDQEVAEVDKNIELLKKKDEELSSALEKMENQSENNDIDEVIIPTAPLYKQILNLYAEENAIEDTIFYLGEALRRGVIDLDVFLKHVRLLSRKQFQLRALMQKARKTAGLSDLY
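Compounds were pin-transferred onto Tsg101 binding domain (10 uM final) in HEPES pH 7.5 buffer, then FITC-PTAP peptide was added at 50 nM final. After 20 min at RT, polarization reported peptide displacement across a qHTS concentration series.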
KB-V1 cytotox – qHTS assay for MDR1-selective chemotherapeutics: Primary screen using the drug-selected MDR subline cells KB-V1. actives 3.4% (n = 400,000). KB-V1 MDR cells viability, CellTiter-Glo, 72 h. Potency, µM (highest dose often 46.1 µM), actives largely listed as cytotoxic. AID 1347076, 2019; note: % is set by controls: 0 for no effect and ±100 for the full control effect; nearly all actives have a fitted effect of over 60% in size
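KB-V1 cells (P-gp-expressing MDR subline of KB-3-1) in phenol-red-free DMEM with 10% FBS were exposed to library compounds over a concentration series for 72 h at 37 degrees C. Viability read by CellTiter-Glo luminescence; concentration-effect curves fitted after normalization.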
RGS4 inhibitor – Inhibitors of Regulator of G Protein Signaling (RGS) 4: qHTS. Regulator of G-protein signaling 4 (Homo sapiens), P49798. Transcreener GDP fluorescence polarization, RGS4-accelerated GTP hydrolysis. actives 0.039% (n = 390,000). AID 504845, 2011. Potency, µM (doses to about 114 µM), for the others: at the top dose activity change, negative = inhibition, most hits filed as inhibitors; note: % is set by controls: 0 for no effect and ±100 for the full control effect; nearly all actives have a fitted effect of over 75% in size
Target sequence (P49798 whole entry, looked up): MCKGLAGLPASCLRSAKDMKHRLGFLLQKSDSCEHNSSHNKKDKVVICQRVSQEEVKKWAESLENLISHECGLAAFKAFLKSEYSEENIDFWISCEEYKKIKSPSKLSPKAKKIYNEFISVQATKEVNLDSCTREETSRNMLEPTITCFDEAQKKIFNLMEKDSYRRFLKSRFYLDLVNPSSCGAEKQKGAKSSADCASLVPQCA
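MLSMR compounds (23 nl, pin-transferred) preincubated 10 min at room temperature with a 500nM (2x) first reagent, then RGS4 at 900nM (2x) plus Transcreener GDP mix added; fluorescence polarization (620/688 nm) read before and after 90 min at 30 °C.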
SW480 rereplic – A quantitative high throughput screen for small molecules that induce DNA re-replication in SW480 colon adenocarcinoma cells; actives 1.8% (n = 340,000); SW480 DNA re-replication, Hoechst DNA content imaging, 48 h; Potency, µM (doses to about 46.1 µM), for inactives: top-dose re-replication activation, hits mostly activators; note: % of control where 0% means no effect; nearly all actives have a fitted effect of over 55% in size
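Image-based DNA-content assay: after two days of treatment, nuclei were labelled with the DNA dye Hoechst and imaged, and hits were compounds raising the count of nuclei showing high fluorescence intensity.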
MCF10A rerep – A quantitative high throughput screen for small molecules that induce DNA re-replication in MCF 10a normal breast cells. MCF 10A DNA re-replication, Hoechst nuclear intensity, 48 h. Potency, µM (titrated, usually from 46.1 µM), for inactives: at the top dose activity, positive = re-replication, actives largely listed as activators. actives 2.9% (n = 350,000). AID 624296, 2012; note: % of control where 0% means no effect; nearly all actives have a fitted effect of over 50% in size
KB-3-1 tox – qHTS assay for MDR1-selective chemotherapeutics: Primary screen using the parental adenocarcinoma cell KB-3-1. actives 1.4% (n = 400,000). KB-3-1 viability, CellTiter-Glo ATP luminescence, 72 h. Potency, µM (doses to about 46.1 µM), most hits filed as cytotoxic; note: % is set by controls: 0 for no effect and ±100 for the full control effect; nearly all actives have a fitted effect of over 60% in size
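Cytotoxicity measured as CellTiter-Glo luminescence after 72 h at 37 C. Compound titrations were pinned onto drug-naive KB-3-1 parental adenocarcinoma cells grown in DMEM with 10% FBS, and normalized data fitted to concentration-response curves.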
* = called active by the depositor; [ ] = dose if it differs, or a comment. In the library only some 6.6% were active in any assay of this set; here they are far more common. Unless noted, calls come from the whole dose curve; as a rule, active = well fitted curve in the direction sought with a large enough effect; inconclusive = small, poorly fitted or top-dose-only effect, or another doubt; inactive = no such curve, though single readings can be large; an effect the other way counts as inactive or inconclusive. Potency is the fitted concentration of half-maximal effect.

`COc1cc(OC)c2c(C)c(CC(=O)NCc3ccccc3OC)c(=O)oc2c1` gave KB-V1 cytotox inconclusive, RGS4 inhibitor -31% and KB-3-1 tox inactive.
For O=C1C2CC=CCC2C(=O)N1c1cccc(OS(=O)(=O)c2ccc3ccccc3c2)c1 (stereo not given) the results were TSG101-PTAP inh -3%, KB-V1 cytotox 21µM*, RGS4 inhibitor -11%, SW480 rereplic -2%, MCF10A rerep inconclusive and KB-3-1 tox inactive.
For C(=Nc1ccc(/C=C/c2ccnc3ccccc23)cc1)c1cccs1 the results were KB-V1 cytotox inactive and KB-3-1 tox inconclusive.
Screening CCn1c(Sc2ccc([N+](=O)[O-])cn2)nnc1-c1ccco1 returned TSG101-PTAP inh -5%, KB-V1 cytotox inconclusive, RGS4 inhibitor -35%, SW480 rereplic 8%, MCF10A rerep 6.5µM* and KB-3-1 tox 21µM*.
Screening COc1ccc(Nc2nc(C)cc(C)n2)cc1Cl returned TSG101-PTAP inh 2%, KB-V1 cytotox inactive, RGS4 inhibitor -16%, SW480 rereplic -2%, MCF10A rerep 4% and KB-3-1 tox inactive.
Screening Nc1c(C(=O)NCc2ccccc2)c2nc3ccccc3nc2n1-c1ccc2c(c1)OCO2 returned TSG101-PTAP inh 4%, KB-V1 cytotox inactive, RGS4 inhibitor -4%, SW480 rereplic 5%, MCF10A rerep 12% and KB-3-1 tox inactive.
CC1=C(C(=O)Nc2cccc(F)c2)C(c2ccsc2)C2=C(CC(C)(C)CC2=O)N1 (stereo not given) was read as TSG101-PTAP inh -2%, KB-V1 cytotox 15µM*, RGS4 inhibitor -11%, MCF10A rerep 5.8µM* and KB-3-1 tox 2.9µM*.
For N#CCc1c(C#N)c(N)nc(N2CCN(Cc3ccc4c(c3)OCO4)CC2)c1C#N the results were TSG101-PTAP inh 0%, KB-V1 cytotox 21µM*, RGS4 inhibitor inconclusive, SW480 rereplic 9%, MCF10A rerep 16µM* and KB-3-1 tox inconclusive.
Screening COc1ccc(S(=O)(=O)N(C(=O)c2ccco2)c2cc3sc(=O)oc3c3ccccc23)cc1 returned TSG101-PTAP inh -11%, KB-V1 cytotox inactive, RGS4 inhibitor inconclusive, SW480 rereplic inconclusive, MCF10A rerep 18µM* and KB-3-1 tox inconclusive.
For Cc1ccc(N(Cc2cc3cc(C)ccc3[nH]c2=O)S(=O)(=O)c2ccccc2)cc1 the results were TSG101-PTAP inh -3%, KB-V1 cytotox inconclusive, RGS4 inhibitor 14%, SW480 rereplic 18µM*, MCF10A rerep inconclusive and KB-3-1 tox inconclusive.
For Cc1ccc(Nc2c(-c3ccc(C)s3)nc3cccc(C)n23)cc1 the results were RGS4 inhibitor -10%.
For Clc1ccc2nc(-c3cccc(SC4CCCCC4)c3)c(NCc3ccccc3)n2c1 the results were TSG101-PTAP inh -2%, KB-V1 cytotox inactive, RGS4 inhibitor -19%, SW480 rereplic -2%[9.22 µM], MCF10A rerep inconclusive and KB-3-1 tox inactive.
`Cc1n[nH]c(C)c1N1C(=O)c2cccc3c(N4CCCCCC4)ccc(c23)C1=O` gave TSG101-PTAP inh inconclusive, KB-V1 cytotox 21µM*, RGS4 inhibitor -8%, SW480 rereplic 16%, MCF10A rerep inconclusive and KB-3-1 tox inactive.
COc1ccc(CNc2ccc(C)c(C)c2)cc1 was read as TSG101-PTAP inh 1%, KB-V1 cytotox inactive, RGS4 inhibitor -1%, SW480 rereplic -4%, MCF10A rerep 8% and KB-3-1 tox inactive.
Screening O=C(NNC(=O)c1cccc(S(=O)(=O)N2CCCCC2)c1)c1ccccc1 returned TSG101-PTAP inh -1%, KB-V1 cytotox inactive, RGS4 inhibitor 31%, SW480 rereplic -4%, MCF10A rerep -8% and KB-3-1 tox inactive.
Screening Cc1ccc(C)c(-c2cc(C(=O)Nc3sc(C)c(C)c3C(N)=O)c3ccccc3n2)c1 returned TSG101-PTAP inh -2%, KB-V1 cytotox 4.1µM*, RGS4 inhibitor -27%, SW480 rereplic 22%, MCF10A rerep inconclusive and KB-3-1 tox inconclusive.
COc1ccc(C(=O)NC(=S)NNC(=O)c2ccccc2O)cc1 was read as TSG101-PTAP inh -2%, KB-V1 cytotox inconclusive, RGS4 inhibitor -12%, SW480 rereplic 13%, MCF10A rerep 23µM* and KB-3-1 tox inconclusive.
For COC(=O)Cc1ccc(NC(=O)C(c2ccccc2)c2ccccc2)cc1 the results were TSG101-PTAP inh 0%, KB-V1 cytotox 8.2µM*, RGS4 inhibitor -4%, SW480 rereplic 2%, MCF10A rerep 14% and KB-3-1 tox inactive.
CCn1c(=O)c2c(O)cc(=O)oc2c2ccccc21 was read as TSG101-PTAP inh -7%, KB-V1 cytotox inconclusive, RGS4 inhibitor -7%, SW480 rereplic 10%, MCF10A rerep -3% and KB-3-1 tox inactive.
O=C(CCCOc1ccc(Cl)cc1Cl)N1CCc2ccccc2C1 was read as TSG101-PTAP inh 0%, KB-V1 cytotox inconclusive, RGS4 inhibitor 21%, SW480 rereplic 2.6µM*, MCF10A rerep 3.3µM* and KB-3-1 tox inactive.
Screening CCCCOc1cccc(C(=O)Nc2cc(NC(=O)c3ccco3)ccc2OC)c1 returned KB-V1 cytotox inactive, RGS4 inhibitor -2% and KB-3-1 tox inactive.
For CN(Cc1nc2ccccc2c(=O)[nH]1)C(=O)c1cccc(S(=O)(=O)N2CCCC2)c1 the results were TSG101-PTAP inh -5%, KB-V1 cytotox inconclusive, RGS4 inhibitor 9%, SW480 rereplic -6%, MCF10A rerep 17% and KB-3-1 tox inactive.
`CCCN1C=CC(=C2C(=O)c3ccccc3C2=O)C=C1` gave TSG101-PTAP inh -2%, KB-V1 cytotox 2.9µM*, RGS4 inhibitor 4%, SW480 rereplic -7%, MCF10A rerep 15% and KB-3-1 tox inconclusive.
Screening O=C(COc1ccc2c(c1)CCC2)N1CCN(c2ccccc2F)CC1 returned TSG101-PTAP inh -3%, KB-V1 cytotox 0.0037µM*, RGS4 inhibitor 5%, SW480 rereplic -5%, MCF10A rerep -3% and KB-3-1 tox inactive.
Screening COc1ccc(N2CCN(C(=O)CSc3ccccc3)CC2)cc1 returned TSG101-PTAP inh -4%, KB-V1 cytotox inactive, RGS4 inhibitor 21%, SW480 rereplic 1%, MCF10A rerep 6% and KB-3-1 tox inactive.
